Assay results taken from PubChem BioAssay (NCI).
“And” between values parts separate entries of the source, which are not always exact repeats. Equal entries are not always repeated. Compounds without any hit were thinned out: in the full panel of roughly 83,000, 20% have a hit.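 Single-concentration screen, 48 h exposure, 96-well plates. Endpoint: percent growth. Below 10 = active.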 Unmarked numbers belong to inactive results. The source made the active and inactive calls.

tested on: MDA-MB-468 breast; assay: NCI-60 one-dose screen, 48 h (100 = growth as untreated, 0 = no growth, -100 = all killed); settings: 10 µM unless noted
Experimental: Growth inhibition of the MDA-MB-468 human Breast tumor cell line is measured as a screen for anti-cancer activity. Cells are grown in 96 well plates and exposed to the test compound for 48 hours. Compounds are tested at a single concentration, which is 10^-5 M for most compounds. The reported endpoint is percent growth (GI% or GIPRCNT), where numbers from 0 - 100% represent growth inhibition, and numbers from -100% - 0 represent cell death. For example, a value of 40 represents 60% growth inhibition. A value of 0 means no net growth occurred over the course of the experiment. A value of -40 indicates 40% of cells at the beginning of the experiment died by the end of the experiment. A value of -100 means all cells are dead at the end of the experiment.
NCI-60 Human Tumor Cell Lines Screen was performed using the standard one-dose NCI protocol, which is described in more detail at https://dtp.cancer.gov/discovery_development/nci-60/default.htm.
Compounds with GIPRCNT values below 10 were considered active. Activity score was based on GIPRCNT using the following formula: […]
Score is 0 for GIPRCNT values of 100 or above, 50 for GIPRCNT values of 0, and 100 for GIPRCNT values of -100.

Going from `O=C(CCc1nnc(Cn2cnc3nc[nH]c3c2=O)o1)c1nc2ncccc2[nH]1` to `CCOC(=O)c1c2c(cn1Cc1ccccc1)-c1oncc1CC2`, the growth rises from 102% to 105%.

Going from `CS(=O)(=O)c1ccc(-n2cc(/C=C/C(=O)c3ccc(NC(=O)CO[N+](=O)[O-])cc3)c(-c3ccc(Cl)cc3)n2)cc1` to `CS(=O)(=O)c1ccc(N/N=C/c2c(-c3ccc(S(C)(=O)=O)cc3)[nH]c3ccc(F)cc23)cc1`, the growth falls from 94.1% to 64.3%.

First: CCCCN[C@H]1CC[C@@]2(C)[C@@H](CC[C@@]3(C)[C@H]2[C@H](O)C[C@H]2/C(=C(\CCC=C(C)C)C(=O)OC)[C@@H](OC(C)=O)C[C@@]23C)[C@@H]1C
Second: CC1(C)[C@@H](O)CC[C@]2(C)[C@H]3CC[C@@H]4[C@H]5[C@H](C(=O)/C=C\c6ccccn6)CC[C@]5(O)CC[C@@]4(C)[C@]3(C)CC[C@@H]12
The growth of the first is higher: 88.9% for the first, 23.8% for the second.

Going from `CCOC(=O)C12CCCC1=CC(=O)CC2` (stereo not given) to `CCOC(=O)N1CCc2c(sc3nc4nc[nH]n4c(=O)c23)C1`, the growth rises from 110% to 112%.

First: CCCNC(=O)Oc1ccc(/C(=C(\C)c2ccccc2)c2ccc(OCCN3CCCCC3)cc2)cc1
Second: COc1ccccc1/C=C1\Oc2cc(OCCN3CCCC3)ccc2C1=O
The growth of the first is higher: 73.6% for the first, 56.3% for the second.

Going from `Cc1cc(N(CCCNc2ccnc3cc(Cl)ccc23)Cc2ccco2)nc(Cl)n1` to `OCCNc1nccc(N2CCN(c3ccnc4cc(Cl)ccc34)CC2)n1`, the growth rises from 32.4% to 54.8%.

Going from `C=C1CCC2C3(C)COC(c4ccc(NC(C)=O)cc4)OC3CCC2(C)C1C/C=C1/C(=O)OCC1O` (stereo not given) to `C[C@H](c1nc2ccc(N)cc2[nH]1)[C@H]1CC[C@H]2[C@@H]3CCC4=CC(=O)CC[C@]4(C)[C@H]3CC[C@]12C`, the growth rises from 19.3% to 68.1%.

Compared with `Cc1cccc(NC(=O)Cn2cc(CN3CCN(c4ccnc5cc(Cl)ccc45)CC3)nn2)c1`, `CCCn1c2cc(OCc3cn(-c4ccc(Br)cc4)nn3)ccc2c2ccnc(C)c21` is lower in growth: 90.2% for the first, 25.6% for the second.

First: CC1(C)OC(=O)C(=Cc2ccccc2Br)C(=O)O1
Second: C=CCN1C(=O)/C(=c2\sc3n(c2=O)C2C(NN=3)N(CC)C(=O)N2CC)c2ccccc21 (stereo not given)
The growth of the first is higher: 98.2% for the first, 16.3% for the second.

Compared with `CC(C)NCC(O)COc1ccc(CC(N)=O)cc1` (stereo not given), `Cc1cc2cc3c(=O)[nH]c(=O)cc-3n(CC(O)C(O)C(O)CO)c2cc1C` (stereo not given) is higher in growth: 102% for the first, 122% for the second.

Going from `Cn1cc(-c2cc(N)n3nc(-c4cn(C)c5ccc(Br)cc45)cc3n2)c2cc(Br)ccc21` to `c1cc(-c2ccc3c(c2)OCO3)n2nccc2n1`, the growth falls from 97.9% to 95%.

`CCOP(=O)(OCC)/C(=C\N1C(=O)CC(=O)NC1=S)C(=O)OC` and `CCC1(C)OC(=O)NC1=O` (stereo not given) are the same in growth: 107% for the first, 107% for the second.

First: CCC(C)(c1cc(C(C)(C)C)c(O)c(C(C)(C)C)c1)c1cc(C(C)(C)C)c(O)c(C(C)(C)C)c1
Second: CNC(=O)c1cnc(C)nc1-c1cc(C(C)(C)C)c(O)c(C(C)(C)C)c1
The growth of the first is higher: 112% for the first, 97.4% for the second.

Going from `O=c1cc(C(F)(F)F)[nH]c(=S)[nH]1` to `COC(=O)C1CCCN1C(=O)[C@@H]1CCCN1C(=O)[C@H](Cc1c[nH]c2ccccc12)NC(=S)Nc1cc(C(F)(F)F)cc(C(F)(F)F)c1` (stereo not given in full), the growth falls from 110% to 44.3%.

In the case of `CCCCC(CC#N)(CCC)CCC`, the growth is reported as 112%.

In the case of `Cc1cc2c(cc1C)N(C(=O)CCl)CC(=O)N2`, the growth is reported as -12.6% (active).
For `O=C(CN1CCN(c2cc3c(cc2F)c(=O)c(C(=O)N/N=C/c2ccccc2O)cn3C2CC2)CC1)N/N=C\c1ccccc1O`, the growth was -4.47% (active).
With `COc1cc2c(c(OC)c1OC)-c1ccc(NNC(=S)N(Cc3cccc(C[N+](Cc4cccc(CNC56CC7CC(CC(C7)C5)C6)c4)(Cc4cccc(CNC56CC7CC(CC(C7)C5)C6)c4)Cc4cccc(CN(C(=S)NNc5ccc6c(cc5=O)[C@@H](NC(C)=O)CCc5cc(OC)c(OC)c(OC)c5-6)C56CC7CC(CC(C7)C5)C6)c4)c3)C34CC5CC(CC(C5)C3)C4)c(=O)cc1[C@@H](NC(C)=O)CC2` (stereo not given in full) the growth was -52.7% (active).
For `C=C1C(=O)O[C@H]2[C@H]1CC/C(COC(=O)CCCCCCCC(=O)OC/C1=C/CC[C@@]3(C)O[C@H]3[C@H]3OC(=O)C(=C)[C@@H]3CC1)=C\CC[C@@]1(C)O[C@@H]21`, the growth was -21.6% (active).
`CCN1CCN(C(=O)[C@]23CCC(C)(C)C[C@@H]2C2=CC[C@@H]4[C@@]5(C)C/C(=C/c6cccnc6)C(=O)C(C)(C)[C@@H]5CC[C@@]4(C)[C@]2(C)CC3)CC1` was tested, and the growth was -6.42% (active).
For `CC/C=C\C[C@H](O)C/C=C1/C(=O)C=C[C@@H]1C/C=C\CCCC(=O)OC`, the growth was 3% (active).
For `Cc1c2cnccc2c(C)c2c1c1cc(CO)ccc1n2C`, the growth was -65.7% (active).
For `COc1cc(-c2cc(-c3cc4c([nH]c5ccccc54)c(-c4cc(OC)c(OC)c(OC)c4)n3)cc(-c3ccccc3)n2)cc(OC)c1OC`, the growth was 8.91% (active).
`O=C(CNc1ncco1)Nc1ccc(S(=O)(=O)c2ccc(NC(=O)CNc3ncco3)cc2)cc1` was tested, and the growth was -61.7% (active).
In the case of `Cn1c(COC(=O)NCCc2ccccn2)nc2c(N3CCOCC3)nc(Cl)nc21`, the growth is reported as -51.1% (active).
In the case of `Nc1cc2c(cc1N)-c1ccccc1C2`, the growth is reported as 89.4% and 97.8%.
